Measured values reported in PubChem BioAssay (NCI).
This is part of a sample that, as a whole, favours compounds with a hit. Of some 83,000 tested, about 20% had one in any assay.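 Cells were grown in 96-well plates and exposed to the test compound at a single concentration for 48 hours; results are reported as percent growth, with values below 10 considered active.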 Values without a mark were called inactive. Active and inactive are the calls of the source.

These compounds were tested on MDA-MB-468 breast (assay: NCI-60 one-dose screen, 48 h (100 = growth as untreated, 0 = no growth, -100 = all killed)). Conditions: 10 µM unless noted.

Question: For `O=C(/C=C/C12c3ccccc3C(c3ccccc31)C1C(=O)NC(=O)C12)c1ccccn1` (stereo not given), which growth is on record?
Answer: -13.1% (active)

Question: With `C=C1C(=O)O[C@H]2[C@H]1CC/C(COC(=O)/C=C\C(=O)NCc1ccc(Cn3c(=O)sn(CCCI)c3=O)cc1)=C\CC[C@@]1(C)O[C@@H]21` as the compound, how does the growth read?
Answer: -82.1% (active)

Question: `COc1ccc(NC2=C(Cl)C(=O)C(C)=C(C)C2=O)cc1OC` was tested. Which growth did it give?
Answer: -38.8% (active)

Question: For `ClCC(Cl)C1CCC(Cl)C(Cl)C1` (stereo not given), which growth is on record?
Answer: 114%

Question: How did the growth turn out when `C=CC(=O)N[C@H](Cc1ccc(-c2cc(Cl)cc(Cl)c2)cc1)[C@H](O)[C@@H](O)C(=O)O` was run?
Answer: 85.5%

Question: For `NNC(=O)/C(=C\c1ccc([N+](=O)[O-])cc1)CC(=O)c1ccc(Cl)c(Cl)c1`, which growth is on record?
Answer: 89.2%

Question: How did the growth turn out when `CCOC(=O)c1cnc2sc(-c3ccc(OC)cc3)nc2c1Cl` was run?
Answer: 90.4%

Question: With `CCN(C(=O)N1CCN(c2cc3c(cc2F)c(=O)c(C(=O)O)cn3C2CC2)CC1)c1nc(-c2ccc(C)cc2)cs1` as the compound, how does the growth read?
Answer: -0.725% (active)

Question: Which growth does the source give for `COc1cccc2cc(-c3cc4ccccc4[nH]3)/c(=N/C(=S)Nc3ccc(C)cc3)oc12` here?
Answer: 81.6%

Question: `NC(N)=Nc1ccc(Oc2cccc(Nc3ccc(Br)c(C(F)(F)F)c3)c2)cn1` was tested. Which growth did it give?
Answer: -80.3% (active)

Question: With `CC(=O)N(CC(O)CO)c1c(I)c(C(=O)NCCO)c(I)c(C(=O)NCC(O)CO)c1I` (stereo not given) as the compound, how does the growth read?
Answer: 110%

Question: `CC(C)(C)n1cc(-c2ccnc(NCCNS(=O)(=O)c3ccc(F)cc3)c2)c(-c2cccc(O)c2)n1` was tested. Which growth did it give?
Answer: 8.72% (active)

Question: How did the growth turn out when `CN1C(=O)/C(=C/c2nc(-c3cccc(F)c3)n3ccccc23)c2ccccc21` was run?
Answer: 101%

Question: How did the growth turn out when `COc1cc(C2C=C(c3ccc(C)cc3)Nc3nc(SC)[nH]c(=O)c32)ccc1Oc1ccnc2cc(Cl)ccc12` (stereo not given) was run?
Answer: 75.3%

Question: How did the growth turn out when `CN1CCN(c2nc(-c3cccnc3)nc3sc4c(c23)CCCCCC4)CC1` was run?
Answer: 94.2%

Question: For `COC(=O)c1c2c(c(C)[n+]([O-])c1C)C(=O)C=C(NCc1ccc(Cl)cc1)C2=O`, which growth is on record?
Answer: -67% (active)

Question: For `CNC(=O)c1cc(Oc2ccc(NC(=O)c3nc(S(C)(=O)=O)n(C)c3-c3ccc(F)cc3)cc2)ccn1`, which growth is on record?
Answer: 79.1%

Question: Which growth does the source give for `O=[N+]([O-])c1cccc(C2c3ccccc3Oc3ccccc32)c1` here?
Answer: 95.4%

Question: For `O=C(CC(CC(=O)c1ccccc1)c1ccccc1O)c1ccccc1`, which growth is on record?
Answer: 100%

Question: With `CC(=C(c1ccc(OCCCN(C)C)cc1)c1ccc(OCCCN(C)C)cc1)c1ccc(Cl)cc1` as the compound, how does the growth read?
Answer: 80%

Question: For `c1ccc2[nH]c(-c3ccc(Nc4nc(N5CCCCC5)nc(N5CCOCC5)n4)cc3)nc2c1`, which growth is on record?
Answer: -3.66% (active)

Question: How did the growth turn out when `COc1ccc(Nc2nn3c(SCC(=O)c4ccc(C)cc4)nnc3s2)cc1` was run?
Answer: 87.1%

Question: For `CNC(=O)c1ccccc1Nc1nc(Nc2ccc3c(c2OC)CCC[C@H](N2CCN(CCO)CC2)C3)ncc1Cl`, which growth is on record?
Answer: -52.8% (active)

Question: How did the growth turn out when `Cc1cccc(NC(=O)Cn2cc(CN3CCN(c4ccnc5cc(Cl)ccc45)CC3)nn2)c1` was run?
Answer: 90.2%

Question: For `Cc1cc(N)n(S(=O)(=O)c2oc(-c3ccccc3)nc2C#N)n1`, which growth is on record?
Answer: 72.9%

Question: With `COc1ccc(C(=O)c2sc3nc4c(cc3c2N)CCCC4)cc1OC` as the compound, how does the growth read?
Answer: -5.94% (active)

Question: For `C/C(=N\Nc1ccc([N+](=O)[O-])cc1[N+](=O)[O-])c1ccc(Br)cc1`, which growth is on record?
Answer: 108%

Question: For `N=c1ccn2c(n1)O[C@@H]1[C@@H](O)[C@H](CO)O[C@@H]12`, which growth is on record?
Answer: 77.1%

Question: With `CC(C1=C(CN(C(=O)Cc2cn(-c3ccccc3)nc2-c2ccc(Cl)cc2)C(C)C)Cc2ccccc21)c1ccccn1` (stereo not given) as the compound, how does the growth read?
Answer: 43.8%

Question: How did the growth turn out when `O=C1/C(=C/c2ccc(Cl)cc2)CN(C(=O)CCN2CCC(=NO)CC2)C/C1=C\c1ccc(Cl)cc1` was run?
Answer: -65.3% (active)

Question: For `NNc1nnc2nc(Nc3ccccc3)nc(Nc3ccc(S(N)(=O)=O)cc3)n12`, which growth is on record?
Answer: 126%

Question: How did the growth turn out when `COc1ccc(-c2cnc3ccccc3n2)cc1` was run?
Answer: 99.7%

Question: How did the growth turn out when `COc1cc(/C=C/C(=O)C2=C(/C=C/c3ccc(O)c(OC)c3)NC(=O)NC2c2ccc(O)c(OC)c2)ccc1O` (stereo not given) was run?
Answer: 88.7%

Question: Which growth does the source give for `COC(=O)c1sc(-c2ccc(C)cc2)cc1O` here?
Answer: 99.5%

Question: Which growth does the source give for `Cc1cc(NS(=O)(=O)c2ccccc2)c(OS(=O)(=O)c2ccccc2)cc1C` here?
Answer: 102%

Question: How did the growth turn out when `CC(=O)C(C(C)=O)c1nc2sc3cc(Cl)ccc3n2c(=N)c1C#N` was run?
Answer: 41.7%

Question: `C[C@]12CC[C@@H]3c4ccc(O)cc4CC[C@H]3[C@@H]1C[C@H](O)C2` was tested. Which growth did it give?
Answer: 73.7%

Question: How did the growth turn out when `CCN1C(=O)N(CC)C2C1NN=c1s/c(=C\c3ccc(OC)cc3)c(=O)n12` (stereo not given) was run?
Answer: -0.192% (active)

Question: How did the growth turn out when `O=c1cc(NC2CCN(CCCc3ccccc3)CC2)c2cc(Cl)ccc2o1` was run?
Answer: -13.1% (active)

Question: How did the growth turn out when `COc1ccc(-c2cc(C(=O)Nc3ccc(Br)cc3)nc3[nH]c(=O)sc23)cc1` was run?
Answer: 33.2%
